# How the values were obtained:
# Details in all cases: concentration: 1 μM, replicates: in singlicate; n = 1
# LKB1 = tested on: T1, LKB1
# T1 construct: gene STK11
# LOK = tested on: T2, LOK
# T2 construct: gene STK10
# LRRK2 = tested on: LRRK2
# LTK = tested on: LTK
# LYN = tested on: LYN
# LZK = tested on: T3, LZK
# T3 construct: gene MAP3K13
# MAK = tested on: MAK
# MAP3K15 = tested on: MAP3K15
# MAP3K1 = tested on: MAP3K1
# MAP3K2 = tested on: MAP3K2
# MAP3K3 = tested on: MAP3K3
# MAP3K4 = tested on: MAP3K4
# MAP4K2 = tested on: MAP4K2
# MAP4K3 = tested on: MAP4K3
# MAP4K4 = tested on: MAP4K4
# MAP4K5 = tested on: MAP4K5
# MAPKAPK2 = tested on: MAPKAPK2
# MAPKAPK5 = tested on: MAPKAPK5
# MARK1 = tested on: MARK1
# MARK2 = tested on: MARK2
# 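Note: KINOMEscan kinase panel screen.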
Compound,%Inh (LKB1),%Inh (LOK),%Inh (LRRK2),%Inh (LTK),%Inh (LYN),%Inh (LZK),%Inh (MAK),%Inh (MAP3K15),%Inh (MAP3K1),%Inh (MAP3K2),%Inh (MAP3K3),%Inh (MAP3K4),%Inh (MAP4K2),%Inh (MAP4K3),%Inh (MAP4K4),%Inh (MAP4K5),%Inh (MAPKAPK2),%Inh (MAPKAPK5),%Inh (MARK1),%Inh (MARK2)
CNc1nccc(-c2c(-c3ccc(F)cc3)ncn2CCCN2CCOCC2)n1 [SB-222516],0%,0%,0%,0%,0%,0%,0%,0%,21%,5%,0%,17%,0%,0%,0%,8%,0%,0%,0%,9%
Nc1n[nH]c2nnc(-c3ccccc3)cc12 [SB-517389],0%,0%,0%,0%,69%,0%,0%,0%,9%,5%,0%,32%,0%,0%,3%,0%,5%,0%,0%,0%
CN1c2ccc(-c3ccc(C(=O)NCCO)cc3)cc2-c2[nH]ncc2S1(=O)=O,21%,31%,73%,9%,22%,0%,0%,11%,9%,36%,40%,0%,26%,11%,27%,25%,0%,0%,38%,24%
Oc1ccc2ncnc(Nc3ccc(OCc4ccccc4)cc3)c2c1 [GI262866],0%,0%,48%,82%,0%,0%,13%,20%,5%,0%,0%,2%,0%,11%,4%,0%,16%,0%,0%,0%
O=C(c1ccc(-c2cc(-c3c[nH]nc3-c3ccccn3)ccn2)cc1)N1CCCC1 [GW792479],0%,0%,10%,0%,0%,0%,0%,0%,0%,0%,11%,25%,0%,0%,5%,0%,0%,0%,0%,4%
CS(=O)(=O)CCNCc1ccc(-c2ccc3ncnc(Nc4ccc(OCc5ccccc5)c(Cl)c4)c3c2)o1.Cl [GW574783],0%,58%,22%,25%,0%,26%,12%,5%,15%,0%,0%,0%,0%,1%,0%,5%,16%,0%,0%,0%
COc1cc2c(Nc3cccc(NC(=O)c4ccccc4)c3)ncnc2cc1OCCCN1CCOCC1 [GSK223810],0%,10%,0%,0%,90.3%,0%,0%,0%,0%,6%,0%,18%,0%,9%,0%,43%,5%,0%,11%,0%
Nc1nccc2scc(-c3ccc4c(c3)CCN4C(=O)Cc3cc(F)ccc3F)c12 [GSK2587663],14%,0%,9%,2%,0%,0%,8%,0%,7%,23%,0%,10%,0%,3%,0%,9%,20%,0%,0%,0%
Fc1ccc(Nc2nccc(-c3c(-c4ccc(Cl)cc4)nn4ncccc34)n2)cc1F [GW829058],8%,28%,0%,6%,24%,5%,12%,24%,22%,27%,40%,17%,34%,0%,1%,6%,3%,0%,16%,15%
N#Cc1ccc(Oc2ccc(Nc3ncnc4cc[nH]c34)cc2Cl)cc1,29%,18%,0%,6%,0%,0%,13%,43%,0%,9%,27%,9%,0%,24%,37%,27%,0%,21%,3%,0%
Cn1cc(-c2ccc3c(c2)CCN3C(=O)Cc2cccc(C(F)(F)F)c2)c2c(N)ncnc21 [GSK2606414],0%,0%,43%,15%,0%,0%,0%,0%,3%,9%,0%,12%,0%,0%,10%,10%,100%,0%,6%,0%
O=c1cc(N2CCOCC2)nc2n(Cc3cccc(Cl)c3)ccn12 [GSK2296823],0%,0%,35%,0%,0%,0%,0%,11%,6%,8%,0%,4%,0%,7%,0%,0%,40%,0%,0%,81%
Fc1cccc(COc2ccc(Nc3ncnc4sc(-c5ccc[nH]5)cc34)cc2Cl)c1 [GW707818],17%,28%,0%,1%,0%,82%,36%,0%,4%,0%,0%,11%,7%,4%,5%,3%,9%,0%,12%,1%
COc1ccc(NC(=O)c2ccc(-c3cc(-c4nnc(C)o4)ccc3C)cc2)cc1 [GW595885],0%,0%,42%,0%,32%,12%,47%,0%,2%,1%,0%,20%,0%,0%,4%,0%,25%,0%,0%,0%
Cn1ccc2ncnc(Nc3ccc(Oc4cccc(Cl)c4)c(Cl)c3)c21,0%,55%,5%,11%,4%,0%,26%,11%,29%,17%,15%,17%,14%,0%,1%,0%,0%,14%,0%,25%
